PubChem BioAssay (NCATS)
Results filed as inconclusive are left out. Active and inactive are the calls of the source. Calls come from the whole dose curve; as a rule, active = well fitted curve in the direction sought with a large enough effect; inconclusive = small, poorly fitted or top-dose-only effect, or another doubt; inactive = no such curve, though single readings can be large; an effect the other way counts as inactive or inconclusive.

Experiments:
[1] = Quantitative High-Throughput drug screen in 47 multiple myeloma cell lines against the NCATS MIPE library collection: KMM1_JCRB cell viability assay (AID 1918960); note: nearly all actives have a fitted effect of over 30% in size
In short: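 Each line was plated at 500 cells/well and treated 48 h with library drugs. Viability came from CellTiter-Glo luminescence relative to DMSO and cell-free medium controls.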

[2] = Quantitative High-Throughput drug screen in 47 multiple myeloma cell lines against the NCATS MIPE library collection: Karpas417_ECACC cell viability assay (AID 1918961); conditions: Karpas417 myeloma viability, CellTiter-Glo ATP luminescence, 48 h; viability (% of DMSO): at 45.8 µM (top of the series)
In short: (§1)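 Luminescent ATP measurement with CellTiter-Glo gives viability, scaled between DMSO-only wells (100%) and media-only wells (0%). Cells, 500 per well, faced library compounds for 48 hours at 37C.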

[3] = Quantitative High-Throughput drug screen in 47 multiple myeloma cell lines against the NCATS MIPE library collection: KHM11_PLB cell viability assay (AID 1918962); note: nearly all actives have a fitted effect of over 35% in size
In short: (§2)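 qHTS of the MIPE 4.0 collection: 500 myeloma cells/well, 48 h drug exposure at 37C in 5% CO2, then CellTiter-Glo for 5 min at room temperature before luminescence reading.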

[4] = Quantitative High-Throughput drug screen in 47 multiple myeloma cell lines against the NCATS MIPE library collection: JIM3_ECACC cell viability assay (AID 1918963; note: nearly all actives have a fitted effect of over 35% in size)
In short: as §2

[5] = Quantitative High-Throughput drug screen in 47 multiple myeloma cell lines against the NCATS MIPE library collection: JIM1_ECACC cell viability assay (AID 1918964)
In short: (§3)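 Steps: seed 500 cells per well; pin-transfer MIPE 4.0 library; incubate 48 h at 37C, 5% CO2, humidified; add CellTiter-Glo, 5 min room temperature; read luminescence.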

[6] = Quantitative High-Throughput drug screen in 47 multiple myeloma cell lines against the NCATS MIPE library collection: INA6_PLB cell viability assay (AID 1918965; note: nearly all actives have a fitted effect of over 55% in size)
In short: as §1

[7] = Quantitative High-Throughput drug screen in 47 multiple myeloma cell lines against the NCATS MIPE library collection: H1112_PLB cell viability assay (AID 1918967; note: nearly all actives have a fitted effect of over 30% in size)
In short: as §3

[8] = Quantitative High-Throughput drug screen in 47 multiple myeloma cell lines against the NCATS MIPE library collection: Karpas25_ECACC cell viability assay (AID 1918968; note: nearly all actives have a fitted effect of over 35% in size)
In short: as §3

[9] = Quantitative High-Throughput drug screen in 47 multiple myeloma cell lines against the NCATS MIPE library collection: KMS27_JCRB cell viability assay (AID 1918970); note: nearly all actives have a fitted effect of over 30% in size
In short: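 Myeloma cells (500 per well) were exposed to MIPE 4.0 compounds for 48 h at 37 °C, 5% CO2; viability was read as ATP luminescence with CellTiter-Glo, normalized to DMSO-only (100%) and media-only (0%) wells.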

[10] = Quantitative High-Throughput drug screen in 47 multiple myeloma cell lines against the NCATS MIPE library collection: KMS12BM_JCRB cell viability assay (AID 1918971); note: nearly all actives have a fitted effect of over 35% in size
In short: (§4)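 CellTiter-Glo luminescence (ATP) after 48 h compound exposure, 37C/5% CO2; 500 cells/well; MIPE 4.0 approved/investigational drugs pinned in; DMSO = 100%, media only = 0% viability.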

[11] = Quantitative High-Throughput drug screen in 47 multiple myeloma cell lines against the NCATS MIPE library collection: KMS12PE_JCRB cell viability assay (AID 1918972); note: nearly all actives have a fitted effect of over 30% in size
In short: as §1

[12] = Quantitative High-Throughput drug screen in 47 multiple myeloma cell lines against the NCATS MIPE library collection: KMS20_JCRB cell viability assay (AID 1918973); note: nearly all actives have a fitted effect of over 45% in size
In short: as §3

[13] = Quantitative High-Throughput drug screen in 47 multiple myeloma cell lines against the NCATS MIPE library collection: KMS21BM_JCRB cell viability assay (AID 1918974); conditions: ATP luminescence, 48 h; viability: at 45.8 µM (top of the series) unless noted
In short: as §3

[14] = Quantitative High-Throughput drug screen in 47 multiple myeloma cell lines against the NCATS MIPE library collection: MOLP8_DSMZ cell viability assay (AID 1918977); note: nearly all actives have a fitted effect of over 45% in size
In short: (§5)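 qHTS format: cells plated (500/well), pin-dosed with MIPE 4.0 compounds, kept 48 h at 37 °C. Readout was CellTiter-Glo luminescence, median RLU.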

[15] = Quantitative High-Throughput drug screen in 47 multiple myeloma cell lines against the NCATS MIPE library collection: NCIH929_DSMZ cell viability assay (AID 1918978); note: nearly all actives have a fitted effect of over 35% in size
In short: as §5

[16] = Quantitative High-Throughput drug screen in 47 multiple myeloma cell lines against the NCATS MIPE library collection: OCIMY1_PLB cell viability assay (AID 1918979); note: nearly all actives have a fitted effect of over 35% in size
In short: as §5

[17] = Quantitative High-Throughput drug screen in 47 multiple myeloma cell lines against the NCATS MIPE library collection: MM1S_ATCC cell viability assay (AID 1918980); note: nearly all actives have a fitted effect of over 45% in size
In short: as §5

[18] = Quantitative High-Throughput drug screen in 47 multiple myeloma cell lines against the NCATS MIPE library collection: JJN3_DSMZ cell viability assay (AID 1918966; note: nearly all actives have a fitted effect of over 50% in size)
In short: as §3

[19] = Quantitative High-Throughput drug screen in 47 multiple myeloma cell lines against the NCATS MIPE library collection: KMS26_JCRB cell viability assay (AID 1918975); note: nearly all actives have a fitted effect of over 45% in size
In short: as §4

[20] = Quantitative High-Throughput drug screen in 47 multiple myeloma cell lines against the NCATS MIPE library collection: MMM1_PLB cell viability assay (AID 1918976); note: nearly all actives have a fitted effect of over 35% in size
In short: as §5

Measured: Potency
Potency is the fitted concentration of half-maximal effect.

Nc1ccccc1NC(=O)c1ccc(CNc2nccc(-c3cccnc3)n2)cc1
active: [1] 1.05 µM | [2] 0.469 µM | [3] 2.64 µM | [4] 2.64 µM | [5] 1.32 µM | [6] 0.296 µM | [7] 2.64 µM | [8] 0.833 µM | [9] 2.64 µM | [10] 1.32 µM | [11] 0.469 µM | [12] 0.743 µM | [13] 0.662 µM | [14] 1.18 µM | [15] 1.18 µM | [16] 3.32 µM | [17] 0.935 µM

Cc1ccc(C(N)=O)cc1Nc1nccc(-c2cn(C(C)C)c3cnccc23)n1
active: [1] 4.18 µM | [2] 2.96 µM | [3] 3.32 µM | [4] 5.26 µM | [5] 2.35 µM | [6] 2.64 µM | [18] 4.69 µM | [7] 3.32 µM | [8] 3.72 µM | [9] 3.32 µM | [10] 16.6 µM | [11] 5.9 µM | [12] 4.18 µM | [13] 0.935 µM | [19] 10.5 µM | [20] 16.6 µM | [14] 4.69 µM | [15] 2.96 µM

CC(=O)c1c(C)c2cnc(Nc3ccc(N4CCNCC4)cn3)nc2n(C2CCCC2)c1=O
active: [1] 20.9 µM | [2] 16.6 µM | [3] 23.5 µM | [4] 18.7 µM | [5] 5.9 µM | [6] 18.7 µM | [18] 23.5 µM | [7] 23.5 µM | [8] 11.8 µM | [9] 26.4 µM | [10] 0.833 µM | [11] 23.5 µM | [12] 7.43 µM | [13] 14.8 µM | [19] 18.7 µM | [15] 20.9 µM | [17] 20.9 µM

CCc1c2c(nc3ccc(O)cc13)-c1cc3c(c(=O)n1C2)COC(=O)[C@]3(O)CC
active: [1] 0.132 µM | [2] 0.332 µM | [3] 0.166 µM | [4] 0.526 µM | [5] 0.0372 µM | [6] 0.001 µM | [18] 0.332 µM | [7] 0.0469 µM | [8] 0.0662 µM | [9] 0.0059 µM | [10] 0.0662 µM | [11] 0.187 µM | [12] 0.118 µM | [19] 2.35 µM | [20] 0.833 µM | [14] 0.166 µM | [15] 0.0469 µM | [16] 0.59 µM | [17] 0.0118 µM

COC(=O)c1ccc2c(C(=Nc3ccc(N(C)C(=O)CN4CCN(C)CC4)cc3)c3ccccc3)c(O)[nH]c2c1
active: [1] 1.66 µM | [2] 0.187 µM | [3] 26.4 µM | [4] 6.62 µM | [5] 0.0469 µM | [6] 8.33 µM | [18] 2.35 µM | [8] 11.8 µM | [10] 16.6 µM | [11] 0.526 µM | [12] 2.64 µM | [13] 0.0526 µM | [19] 2.64 µM | [14] 9.35 µM | [15] 5.9 µM | [16] 10.5 µM | [17] 1.18 µM

CNC(=O)c1cc(Oc2ccc(NC(=O)Nc3cc(C(C)(C)C)nn3-c3ccc4ncccc4c3)c(F)c2)ccn1
active: [1] 16.6 µM | [2] 9.35 µM | [3] 2.64 µM | [4] 3.32 µM | [5] 7.43 µM | [6] 3.32 µM | [18] 2.96 µM | [7] 4.18 µM | [8] 6.62 µM | [9] 23.5 µM | [10] 5.9 µM | [11] 16.6 µM | [12] 5.9 µM | [13] 4.18 µM | [15] 4.69 µM | [16] 16.6 µM | [17] 11.8 µM

CC(C)[C@H](C(=O)Nc1ccc(C(=O)NO)cc1)c1ccccc1
active: [1] 0.662 µM | [2] 0.469 µM | [3] 1.32 µM | [4] 1.48 µM | [5] 0.332 µM | [6] 0.235 µM | [18] 0.662 µM | [7] 1.05 µM | [8] 0.418 µM | [9] 2.09 µM | [10] 0.526 µM | [11] 0.526 µM | [12] 0.833 µM | [13] 0.105 µM | [19] 3.32 µM | [14] 0.526 µM | [15] 0.526 µM | [16] 1.18 µM | [17] 0.662 µM

CC(C)(C)c1cnc(CSc2cnc(NC(=O)C3CCNCC3)s2)o1
active: [1] 0.187 µM | [2] 0.132 µM | [3] 0.0743 µM | [4] 0.235 µM | [5] 0.0743 µM | [6] 0.235 µM | [18] 0.0833 µM | [7] 0.469 µM | [8] 0.209 µM | [9] 0.209 µM | [10] 0.132 µM | [11] 0.526 µM | [12] 0.0743 µM | [13] 0.0662 µM | [19] 0.148 µM | [20] 0.105 µM | [15] 0.264 µM | [16] 1.66 µM | [17] 0.0662 µM

O=C(c1ccc(Nc2nccc(-c3cc4ccccc4s3)n2)cc1)N1CCC(N2CCCC2)CC1
active: [1] 5.9 µM | [2] 2.09 µM | [3] 3.72 µM | [4] 3.72 µM | [5] 4.69 µM | [6] 1.66 µM | [18] 16.6 µM | [8] 4.18 µM | [9] 4.18 µM | [10] 13.2 µM | [11] 1.87 µM | [12] 1.32 µM | [13] 5.26 µM | [20] 20.9 µM | [14] 13.2 µM | [15] 5.9 µM | [16] 20.9 µM | [17] 20.9 µM
